This is an account of results in PubChem BioAssay (NCATS).

Assay [1] is described as follows: Primary qHTS for small molecule stabilizers of the endoplasmic reticulum resident proteome: Secreted ER Calcium Modulated Protein (SERCaMP) assay (AID 1508630). Also: % is scaled to controls: 0 for no effect and ±100 for the full control effect. An outline of the steps:
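The SH-SY5Y reporter protocol was run at 3 concentrations up to 38.3 uM (primary) or 11 concentrations (follow-up): 16 h compound, 100 nM thapsigargin for 4 h, then extracellular luciferase luminescence.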
On the technique in general: qHTS replaces the single test concentration by a dilution series.

A short description of assay [2]: A High-Content qHTS Against Drug Library for the Identification of Small Molecules that Inhibit DYT1 Early Onset Primary Dystonia-Associated Cell Pathology (AID 1645839; calls by dose curve). An outline of the steps: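 Induced EGFP-delE TorsinA cells are imaged after 48 h of compound treatment. Punctate fusion-protein distribution gives the %pathology value, while nuclei counts flag toxicity. Wild-type EGFP-hTOR1A cells define the normal pattern.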

Assay [3] addresses Cytochrome P450 2D6 (Homo sapiens) (UniProt P10635). Briefly: Cytochrome P450 family 2 subfamily D member 6 (CYP2D6) small molecule antagonists: luciferase biochemical (cell-free) qHTS assay (AID 1645840; active = well fitted curve in the direction sought with a large enough effect in the repeat runs; an effect the other way counts as inactive or inconclusive; also: nearly all actives have a fitted effect of over 55% in size; also: potency is read from the fitted curve at half-maximal effect; as to activity change, negative = inhibition: % is scaled to controls: 0 for no effect and ±100 for the full control effect). An outline of the steps:
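P450-Glo CYP2D6 system: proluciferin substrate converted by enzyme to luciferin, read by luminescence proportional to activity. Enzyme-substrate mix with compound 10 min at room temperature, then NADPH regeneration 1 h before detection reagent.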

The target in assay [4] is Cytochrome P450 2C9 (Homo sapiens) (UniProt P11712). The assay can be described thus: Cytochrome P450 family 2 subfamily C member 9 (CYP2C9) small molecule antagonists: luciferase biochemical (cell-free) qHTS assay (AID 1645842; active = well fitted curve in the direction sought with a large enough effect in the repeat runs; an effect the other way counts as inactive or inconclusive; also: nearly all actives have a fitted effect of over 55% in size; also: potency is read from the fitted curve at half-maximal effect; as to activity change, negative = inhibition: % is scaled to controls: 0 for no effect and ±100 for the full control effect). In outline: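 P450-Glo CYP2C9 system: proluciferin substrate with enzyme in mix containing 0.4% BSA, 10 min at room temperature, then NADPH regeneration solution added and incubated 1 h at 37C. Detection reagent stopped reaction; luminescence read after 20 min as RLU.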

A short description of assay [5]: Cytotoxicity counterscreen for inhibitors of SARS-CoV-2 cell entry (AID 1645845; calls by dose curve; also: nearly all actives have a fitted effect of over 50% in size). An outline of the steps: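 After a 15 min room-temperature ATPLite 1step step, luminescence reflected ATP remaining in HEK293-ACE2 cells exposed to compound for 1 h plus 48 h at 37 C, with percent activity set by cell and no-cell controls.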
Assay [6] can be described thus: Primary qHTS to identify inhibitors of SARS-CoV-2 cell entry (AID 1645846; calls by dose curve; also: nearly all actives have a fitted effect of over 45% in size). As to conditions: activity change, negative = inhibition: at 57.1 µM (top of the series) unless noted. In outline:
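Data are normalized to wells receiving SARS-CoV-2-S pseudoparticles and those given bald particles. Entry signal was luciferase luminescence in stable hACE2 Expi293F cells, 48 hr post-infection, after 1 hr compound pretreatment.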

Assay [7] in a line: Primary qHTS for inhibitors of nuclear receptor binding SET domain protein 2 (NSD2) in an isogenic RCH-ACV NSD2 p.E1099K mutant (9B) (AID 1645876). Also: nearly all actives have a fitted effect of over 70% in size. Also: potency is read from the fitted curve at half-maximal effect.
Assay [8] can be described thus: Primary qHTS for inhibitors of nuclear receptor binding SET domain protein 2 (NSD2) in an RCH-ACV wild type WT cells (2C) (AID 1645877). Also: nearly all actives have a fitted effect of over 70% in size. Also: potency is read from the fitted curve at half-maximal effect.
Assay [9] in a line: Cell Viability qHTS for small molecule stabilizers of the endoplasmic reticulum resident proteome (AID 1508629).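 Also: compound exposure about 46 h in total before the viability read.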 Also: potency is read from the fitted curve at half-maximal effect. As to conditions: cell viability counter-screen, 100 nM thapsigargin for final 4 h.
The target in assay [10] is Cytochrome P450 3A4 (Homo sapiens) (UniProt P08684). Briefly: Cytochrome P450 family 3 subfamily A member 4 (CYP3A4) small molecule antagonists: luciferase qHTS assay (AID 1645841; active = well fitted curve in the direction sought with a large enough effect in the repeat runs; an effect the other way counts as inactive or inconclusive; also: nearly all actives have a fitted effect of over 45% in size). An outline of the steps: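 P450-Glo CYP3A4 enzyme with proluciferin substrate was preincubated with DMSO-dissolved compounds for 10 min at room temperature. NADPH regeneration solution started a 1 h reaction. Detection reagent stopped it, and luminescence was read after 20 min.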

The target of assay [11] is Papain (Carica papaya) (UniProt P00784). The assay can be described thus: Primary qHTS assay for inhibitors of the protease papain (AID 1645873).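 Also: papain turnover of Z-FR-AMC read as the AMC fluorescence gain over 10 min; % is scaled to controls: 0 for no effect and ±100 for the full control effect.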

The structures appear in SMILES notation. Records with an inconclusive call do not appear. The source made the active and inactive calls. Unless noted, calls follow the shape of the dose curve; as a rule, active = well fitted curve in the direction sought with a large enough effect; inconclusive = small, poorly fitted or top-dose-only effect, or another doubt; inactive = no such curve, though single readings can be large; an effect the other way counts as inactive or inconclusive.

Sequence of Cytochrome P450 2C9 (Homo sapiens) (P11712 whole entry, looked up): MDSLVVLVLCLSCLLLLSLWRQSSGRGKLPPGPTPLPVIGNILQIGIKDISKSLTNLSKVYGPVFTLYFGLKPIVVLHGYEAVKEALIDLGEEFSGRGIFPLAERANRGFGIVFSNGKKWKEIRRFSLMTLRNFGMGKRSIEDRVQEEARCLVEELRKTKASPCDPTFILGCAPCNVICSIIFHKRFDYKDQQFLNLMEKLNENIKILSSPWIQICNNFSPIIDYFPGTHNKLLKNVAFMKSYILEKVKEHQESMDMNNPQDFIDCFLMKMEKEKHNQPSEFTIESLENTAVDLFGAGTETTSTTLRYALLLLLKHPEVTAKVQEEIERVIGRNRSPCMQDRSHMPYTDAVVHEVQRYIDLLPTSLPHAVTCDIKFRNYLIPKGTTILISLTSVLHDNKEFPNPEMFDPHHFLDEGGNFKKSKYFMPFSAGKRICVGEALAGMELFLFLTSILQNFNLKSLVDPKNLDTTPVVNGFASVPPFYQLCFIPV
Sequence of Cytochrome P450 3A4 (Homo sapiens) (P08684 whole entry, looked up): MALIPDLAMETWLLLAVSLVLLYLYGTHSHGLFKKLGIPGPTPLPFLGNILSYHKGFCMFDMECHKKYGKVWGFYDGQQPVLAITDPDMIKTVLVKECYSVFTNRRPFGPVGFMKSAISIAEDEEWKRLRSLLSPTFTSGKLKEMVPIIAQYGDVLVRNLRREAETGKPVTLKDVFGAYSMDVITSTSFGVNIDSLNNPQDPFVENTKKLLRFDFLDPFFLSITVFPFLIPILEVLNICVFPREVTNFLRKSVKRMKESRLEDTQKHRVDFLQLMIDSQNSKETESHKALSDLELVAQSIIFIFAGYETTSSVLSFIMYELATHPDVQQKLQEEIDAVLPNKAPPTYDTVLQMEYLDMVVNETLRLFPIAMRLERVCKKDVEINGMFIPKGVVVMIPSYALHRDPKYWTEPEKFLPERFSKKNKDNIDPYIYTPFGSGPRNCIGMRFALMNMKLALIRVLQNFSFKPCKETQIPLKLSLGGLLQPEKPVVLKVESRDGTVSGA
Sequence of Cytochrome P450 2D6 (Homo sapiens) (P10635 whole entry, looked up): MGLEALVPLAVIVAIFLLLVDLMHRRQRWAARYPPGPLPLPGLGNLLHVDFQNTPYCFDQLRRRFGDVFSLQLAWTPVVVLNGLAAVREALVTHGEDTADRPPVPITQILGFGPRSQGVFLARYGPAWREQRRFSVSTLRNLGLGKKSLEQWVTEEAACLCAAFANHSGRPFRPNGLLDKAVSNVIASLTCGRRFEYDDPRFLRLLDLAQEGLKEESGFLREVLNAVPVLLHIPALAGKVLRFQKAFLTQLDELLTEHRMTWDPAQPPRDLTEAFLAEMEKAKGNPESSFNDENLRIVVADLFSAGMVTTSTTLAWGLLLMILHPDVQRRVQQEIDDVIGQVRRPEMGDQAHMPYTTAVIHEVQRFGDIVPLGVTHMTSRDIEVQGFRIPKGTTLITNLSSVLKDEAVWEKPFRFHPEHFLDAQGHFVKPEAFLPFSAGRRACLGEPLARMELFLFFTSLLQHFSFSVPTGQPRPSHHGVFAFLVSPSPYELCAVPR
Sequence of Papain (Carica papaya) (P00784 whole entry, looked up): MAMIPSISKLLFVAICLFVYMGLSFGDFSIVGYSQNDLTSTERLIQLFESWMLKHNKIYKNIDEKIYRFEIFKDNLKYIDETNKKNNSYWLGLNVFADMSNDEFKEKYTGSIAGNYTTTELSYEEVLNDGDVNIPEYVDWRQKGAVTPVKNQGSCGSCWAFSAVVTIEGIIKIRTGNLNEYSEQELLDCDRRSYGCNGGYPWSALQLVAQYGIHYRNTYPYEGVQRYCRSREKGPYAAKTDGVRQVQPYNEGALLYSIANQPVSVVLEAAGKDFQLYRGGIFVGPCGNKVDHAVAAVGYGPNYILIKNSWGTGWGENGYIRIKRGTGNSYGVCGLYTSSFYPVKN

For `CNC(C)Cc1ccc2c(c1)OCO2` (stereo not given), the result in assay [1] and in assay [2] was inactive. The Potency in [3] was 0.693 µM (active). For the same compound, the Potency result in assay [4] is “inactive”.
`C[C@@H]1CN(C2CCC(C#N)(c3ccc(F)cc3)CC2)CC[C@]1(C(=O)O)c1ccccc1` (stereo not given in full): the result in assay [1] and in [2] was inactive. For the same compound, the Potency in assay [3] is 0.049 µM (active). The Potency entry in assay [4], in assay [5], in [7] and in [8] was “inactive” each time. For the same compound, the activity change, negative = inhibition in assay [6] is -31.8%.
With `COc1ccc2[nH]cc(CCN(C(C)C)C(C)C)c2c1`, the result in assay [1] and in assay [2] was inactive. Further, the Potency in [3] is 3.25 µM (active). For the same compound, in assay [4], the Potency entry was “inactive”.
Turning to `C[N+]1(C)[C@@H]2CC[C@H]1CC(OC(=O)C(CO)c1ccccc1)C2` (stereo not given in full), the outcome in assay [1] and in assay [2] was inactive. Also, the Potency entry in assay [3], in [4], in assay [5], in assay [7] and in [8] was “inactive” throughout.
`O=C1NCN(c2ccccc2)C12CCN(CCCOc1ccc(F)cc1)CC2`: the max response in assay [9] was -6.39% (inactive). In addition, the Potency was 0.347 µM (active) in assay [3], 6.68 µM (active) in assay [7] and 7.5 µM (active) in [8]. Moreover, the Potency result in assay [4] is “inactive”.
`CC[n+]1c(-c2ccccc2)c2cc(N)ccc2c2ccc(N)cc21`: the Potency in assay [9] is 3.16 µM (active); in [3] it was 3.47 µM (active); in assay [7] it was 5.96 µM (active); in assay [8] it was 2.66 µM (active). Besides, the compound was called inactive in assay [2].
With `CCOC(=O)c1ncn2c1CN(C)C(=O)c1c(I)cccc1-2`, the result in [1] and in assay [2] was inactive. Besides, the Potency result in assay [3], in assay [4], in assay [5], in [6], in assay [7] and in assay [8] was “inactive” in each case.
For `CC(C)(C)OC(=O)c1ncn2c1[C@@H]1CCCN1C(=O)c1c(Br)cccc1-2`, the outcome in assay [1] and in [2] was inactive. The Potency entry in [3] was “inactive”. Further, in assay [4], the Potency was 4.36 µM (active).
Take `C#C[C@]1(O)CC[C@H]2[C@@H]3CCC4=CC(=O)CCC4=C3C=C[C@@]21CC`: the result in [1] and in assay [2] was inactive. Also, the Potency in assay [3] is 0.977 µM (active). Further, the Potency entry in assay [4], in assay [5], in assay [7] and in assay [8] was “inactive” in each case.
Regarding `CCCN(CCC)CCc1c[nH]c2ccccc12`, the outcome in [1] and in assay [2] was inactive. The Potency in assay [3] was 0.394 µM (active). Further, the Potency entry in assay [10] and in [4] was “inactive” each time.
Regarding `NC(=O)OCCCc1ccccc1`, in [9], the max response was 1.15% (inactive). In assay [2], the call was inactive. For the same compound, the Potency entry in [3], in assay [10], in assay [4], in assay [5], in assay [6] and in assay [7] was “inactive” throughout. Besides, the Potency entry in assay [8] was “inactive”.
As for `CC(C)C(Br)C(=O)NC(N)=O` (stereo not given), the result in [1] and in assay [2] was inactive. Besides, the Potency entry in assay [3], in [4], in assay [5], in [7] and in assay [8] was “inactive” each time. Besides, the activity change, negative = inhibition in assay [6] is 4.07%.
As for `CC1=C2[C@H]3OC(=O)[C@@H](C)[C@@H]3CC[C@@]2(C)C=CC1=O`, the outcome in assay [1] and in assay [2] was inactive. Further, the Potency entry in assay [3], in assay [4], in [5], in assay [7] and in [8] was “inactive” throughout. Further, the activity change, negative = inhibition in assay [6] turned out to be 2.07%.
For `OC(c1ccccc1)(c1ccccc1)C1CCNCC1`, in [9], the max response is -6.14% (inactive). In addition, the compound was classed as inactive in assay [2]. For the same compound, the Potency result in assay [4] and in assay [7] was “inactive” each time.
Regarding `CCC1(CC)C(=O)NC(=O)NC1=O`, the outcome in assay [1] and in assay [2] was inactive. The Potency result in assay [3], in [10] and in assay [4] was “inactive” each time.
For `CCOP(=S)(OCC)O/N=C(\C#N)c1ccccc1`, the outcome in [1] and in assay [2] was inactive. The Potency is 13.8 µM (active) in [3] and 2.19 µM (active) in [4].
In the case of `c1cc2c(c(N3CCNCC3)c1)OCCO2`, in [9], the max response is 5.26% (inactive). In [2], the compound was classed as inactive. Further, the Potency entry in assay [3] and in assay [4] was “inactive” each time.
In the case of `CCCC(C)C1(CC)C(=O)N=C(S)NC1=O` (stereo not given), the outcome in assay [1] and in [2] was inactive. For the same compound, the Potency entry in assay [3] was “inactive”. In addition, the Potency in [4] was 15.5 µM (active).
On to `CN1C2CCC(C)(C)C1CC(OC(=O)C(O)(c1cccs1)c1cccs1)C2` (stereo not given), for which, in assay [9], the max response was -12.1% (inactive). Moreover, the Potency in [3] was 13.8 µM (active). Further, the Potency result in assay [4] and in assay [5] was “inactive” in each case.
As for `CC(C)=CCN1CC[C@@]2(C)c3cc(O)ccc3C[C@@H]1[C@@H]2C`, the max response in assay [9] was -7.58% (inactive). Besides, the call in assay [2] was inactive. For the same compound, the Potency was 0.176 µM (active) in [3], 18.9 µM (active) in assay [7] and 11.9 µM (active) in assay [8]. The Potency entry in assay [4] is “inactive”.
Regarding `N#Cc1nn(-c2c(Cl)cc(C(F)(F)F)cc2Cl)c(N)c1S(=O)C(F)(F)F` (stereo not given), the outcome in [1] and in assay [2] was inactive. Further, the Potency in assay [3] was 3.89 µM (active); in assay [4], 3.89 µM (active); in assay [8], 21.1 µM (active). Besides, the Potency result in [5] is “inactive”.
Take `CC(CC(C(N)=O)(c1ccccc1)c1ccccc1)N(C)C` (stereo not given): the result in assay [1] and in [2] was inactive. Moreover, the Potency in assay [3] was 7.76 µM (active). For the same compound, the Potency entry in [4], in assay [5], in assay [7] and in assay [8] was “inactive” in each case.
With `CN1[C@@H]2CC[C@H]1CC(OC(=O)c1cc(Cl)cc(Cl)c1)C2` (stereo not given in full), the max response in [9] was -1.72% (inactive). Besides, the Potency in assay [3] was 0.0436 µM (active). The Potency result in [4] and in [7] was “inactive” each time.
Take `CCCCCCCCC(=O)NCc1ccc(O)c(OC)c1`: the result in assay [1] and in assay [2] was inactive. The Potency was 13.8 µM (active) in assay [3] and 0.692 µM (active) in assay [4]. For the same compound, the Potency result in assay [5], in [7] and in assay [8] was “inactive” throughout. Also, the activity change, negative = inhibition in assay [6] is 4.35%.
In the case of `NC(=O)CN1CCCC1=O`, the result in [1], in [2] and in [11] was inactive. The Potency result in [3], in assay [4], in [5], in assay [6], in assay [7] and in assay [8] was “inactive” in each case.
As to `CC(Cc1ccccc1)NCCCCl` (stereo not given), the result in assay [1] and in [2] was inactive. Moreover, the Potency in assay [3] is 1.23 µM (active). Besides, the Potency entry in assay [4] and in [5] was “inactive” in each case.
Take `O=C(O)c1nn(Cc2ccc(Cl)cc2Cl)c2ccccc12`: the outcome in assay [1] and in assay [2] was inactive. For the same compound, the Potency entry in assay [3], in assay [4], in assay [5], in [7] and in assay [8] was “inactive” in each case. Besides, in assay [6], the activity change, negative = inhibition is -33.8%.
With `O=C(O)Cc1ccccc1`, the result in assay [1] and in assay [2] was inactive. The Potency in assay [3] is 15.5 µM (active). The Potency entry in assay [4], in [5], in assay [6], in assay [7] and in [8] was “inactive” each time.
Take `O=C(NC(=O)c1c(F)cccc1F)Nc1cc(Cl)c(OC(F)(F)C(F)C(F)(F)F)cc1Cl` (stereo not given): the outcome in assay [1] and in [2] was inactive. Besides, the Potency result in assay [3] and in assay [5] was “inactive” throughout. Further, the Potency in [4] was 19.5 µM (active).
Take `Cc1nnc2n1-c1sc(CCC(=O)N3CCOCC3)cc1C(c1ccccc1Cl)=NC2`: the outcome in assay [1] and in assay [2] was inactive. The Potency result in assay [3], in assay [4], in assay [5], in assay [7] and in assay [8] was “inactive” each time.
